{"source": "PubChem BioAssay (EPA / NIEHS)", "note": "Inconclusive results are not listed. Active and inactive are the calls of the source. The calls were made as follows: active = hit-call score of the fitted dose curve at least 0.9, where 1 is the maximum; inconclusive = response in the unintended direction; inactive = score below 0.9."}
{"target": "PGR (gene 5241) (UniProt P06401)", "sequence (P06401 whole entry, looked up)": "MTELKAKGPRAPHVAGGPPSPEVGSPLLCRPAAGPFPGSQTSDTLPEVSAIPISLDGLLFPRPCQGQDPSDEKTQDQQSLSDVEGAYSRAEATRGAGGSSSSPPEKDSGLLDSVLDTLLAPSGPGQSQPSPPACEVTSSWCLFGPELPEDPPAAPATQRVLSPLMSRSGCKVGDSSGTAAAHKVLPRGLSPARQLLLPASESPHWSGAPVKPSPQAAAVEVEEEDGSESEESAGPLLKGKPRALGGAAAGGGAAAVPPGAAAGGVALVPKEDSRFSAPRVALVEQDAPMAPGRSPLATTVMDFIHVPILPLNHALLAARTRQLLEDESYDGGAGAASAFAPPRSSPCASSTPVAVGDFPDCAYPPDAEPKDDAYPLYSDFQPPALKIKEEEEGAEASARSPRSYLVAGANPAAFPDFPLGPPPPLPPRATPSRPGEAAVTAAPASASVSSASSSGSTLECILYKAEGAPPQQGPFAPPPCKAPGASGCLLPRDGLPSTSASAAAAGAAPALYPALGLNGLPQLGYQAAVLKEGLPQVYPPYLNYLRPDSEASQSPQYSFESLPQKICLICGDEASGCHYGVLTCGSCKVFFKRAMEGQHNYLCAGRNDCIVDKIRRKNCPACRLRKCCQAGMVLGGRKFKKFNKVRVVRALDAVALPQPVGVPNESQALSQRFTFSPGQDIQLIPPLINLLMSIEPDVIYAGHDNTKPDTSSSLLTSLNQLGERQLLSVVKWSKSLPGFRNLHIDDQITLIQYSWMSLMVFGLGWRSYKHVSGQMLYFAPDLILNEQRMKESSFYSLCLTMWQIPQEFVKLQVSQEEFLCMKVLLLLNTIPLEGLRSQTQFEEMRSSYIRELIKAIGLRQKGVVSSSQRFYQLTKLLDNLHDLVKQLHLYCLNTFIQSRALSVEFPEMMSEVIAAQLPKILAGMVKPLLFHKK", "assay": "NVS_NR_hPR: NovaScreen (NVS) Nuclear Receptor Binding Assay for human Progestron Receptor (PR) (AID 2283360);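 also: active means loss of bound radioligand signal versus DMSO baseline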", "procedure": "NVS_NR_hPR is a biochemical, single-readout assay that uses extracted gene-proteins from T47D in a cell-free assay. Measurements were taken 18 hours after chemical dosing in a 96-well plate.NVS_NR_hPR is one of one assay component(s) measured or calculated from the NVS_NR_hPR assay. It is designed to make measurements of radioligand binding, a form of binding reporter, as detected with scintillation counting signals by Lysate-based radiodetection technology.Data from the assay component NVS_NR_hPR was analyzed into 1 assay endpoint. This assay endpoint, NVS_NR_hPR, was analyzed in the positive analysis fitting direction relative to DMSO as the negative control and baseline of activity. Using a type of binding reporter, loss-of-signal activity can be used to understand changes in the binding as they relate to the gene PGR. Furthermore, this assay endpoint can be referred to as a primary readout, because the performed assay has only produced 1 assay endpoint. To generalize the intended target to other relatable targets, this assay endpoint is annotated to the nuclear receptor intended target family, where the subfamily is steroidal.\nBinding assays used specific radioligands (tritiated, iodinated) with non-radioactive competitive displacement ligands in agonist or antagonist protocols (as indicated) and various reference compounds and inhibitors to titrate specific binding to receptors and transporters. Most enzyme assays (CYPs, kinases, phosphatases, proteases, HDACs) used recombinant protein and specific substrates (fluorescence mostly, some colorimetric and radioactive) and inhibitors, followed by a biochemical separation of substrate and product. All assays for the biochemical HTS were initially run in duplicate at a single concentration (10 uM for CYP450 assays and 25 uM for all others). […] Each assay was run with positive and negative controls, and concurrent controls on every plate. The follow-up (secondary) screen tested active chemical-pairs in concentration series, as well as a few additional assays not tested in the primary screen, some selected negative inactives, and several cases re-run in the concentration series for confirmatory purposes."}
{"smiles": "CCOC(=O)C(C)(C)Oc1ccc(Cl)cc1", "outcome": "inactive"}
{"smiles": "COc1cc(S(=O)(=O)O)c(C)cc1N=Nc1c(O)ccc2cc(S(=O)(=O)O)ccc12", "AC50": "14.2 µM (active)"}
{"smiles": "c1cc(-c2ccncc2)ccn1", "outcome": "inactive"}
{"smiles": "Cc1cc(NC(=O)C(=O)O)cc(C)c1Oc1ccc(O)c2c1CCC2", "AC50": "7.64 µM (active)"}
{"smiles": "CC1(C)CC(N=C=O)CC(C)(CN=C=O)C1", "note": "(stereo unspecified)", "AC50": "11.7 µM (active)"}
{"smiles": "CNCc1cc(F)ccc1Oc1ccc(Cl)c(Cl)c1", "outcome": "inactive"}
{"smiles": "Oc1ccc2c(c1)OC[C@@H](N1CCC(O)(c3ccc(F)cc3)CC1)[C@H]2O", "outcome": "inactive"}
{"smiles": "CCOc1ccc2c(c1)C(C)=CC(C)(C)N2", "AC50": "9.2 µM (active)"}
{"smiles": "COC(=O)c1ccc(O)cc1", "outcome": "inactive"}
{"smiles": "Nc1ccc(S(=O)(=O)c2ccc(N)cc2)cc1", "outcome": "inactive"}
{"smiles": "CCCCCCCC=O", "outcome": "inactive"}
{"smiles": "CCCCC(CC)COC(=O)CC(C(=O)OCC(CC)CCCC)S(=O)(=O)O", "note": "(stereo unspecified)", "AC50": "18.7 µM (active)"}
{"smiles": "Nc1ccccc1N", "outcome": "inactive"}
{"smiles": "COCCOC[C@H](CC1(C(=O)NC2CCC(C(=O)O)CC2)CCCC1)C(=O)Oc1ccc2c(c1)CCC2", "note": "(stereo partly specified)", "outcome": "inactive"}
{"smiles": "CCCCCCC(=O)OCC", "outcome": "inactive"}
{"smiles": "CN[C@H]1CC[C@@H](c2ccc(Cl)c(Cl)c2)c2ccc(S(N)(=O)=O)cc21", "outcome": "inactive"}
